These results are taken from PubChem BioAssay AID651661 (Broad Institute, 2012).

Screen size: about 350,000 compounds; about 2,300 (0.66%) were called active. The sample holds actives, similar compounds and a random draw of the others, so the mix is not that of the screen.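 How the source made its calls: active means mean inhibition of at least 50% after viability correction, with every replicate also passing that limit; inconclusive means mean reaches 50% but only one of two replicates passes; inactive means the rest.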

This assay in a line: blockers of EWS/Fli transcriptional output – A673 cells, NR0B1 luciferase, luminescence, MLPCN library, primary screen (AID 651661).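 Further: firefly luciferase signal divided by Alamar Blue viability fluorescence both relative to DMSO.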 To be noted: A673 NR0B1-luciferase reporter, viability-normalised; at 12.6 µM; hits give high values.
Usually inhibition stands for the relative decrease from the control value, in per cent. On to `CC(C)Cn1c(N)c(C(=O)COC(=O)CN2C(=O)C3CC=CCC3C2=O)c(=O)n(C)c1=O` (configuration not stated), for which the inhibition was 10.8% (inactive).

Regarding `CN(c1ccc2nc3ccccc3c(=O)n2n1)C1CCCCC1`, the inhibition is 84.9% (active).

`COc1ccccc1-n1c(CNC(=O)c2ccccc2)nnc1SCC(=O)Nc1nnc(C)s1`: the inhibition was 4.12% (inactive).

For the compound `CN1CCN(CCCCOc2ccccc2-c2ccccc2)CC1`, the inhibition is -2.32% (inactive).

Regarding `C[C@H](CO)N1C[C@H](C)[C@@H](CN(C)CC2CC2)OCCCC[C@H](C)Oc2ccc(NC(=O)Cc3ccccc3)cc2C1=O`, the inhibition is 32% (inactive).

With `C[C@H]1CN([C@@H](C)CO)C(=O)c2cccc(NC(=O)Nc3ccc(C(F)(F)F)cc3)c2O[C@H]1CN(C)C(=O)NC1CCCCC1`, the inhibition was 56.1% (active).

On to `O=C(N[C@H]1CC[C@H](CCNS(=O)(=O)c2ccc(F)cc2)O[C@H]1CO)c1cccnc1`, for which the inhibition was -0.681% (inactive).

Turning to `Cc1nc(N2[C@H](CO)[C@H](c3ccccc3)[C@H]2CNCC2CCCCC2)sc1C`, the inhibition was -4.86% (inactive).

`CCn1c(C)c(C)c2cc(C(=O)N3CCN(c4cccc(C)c4C)CC3)ccc21`: the inhibition was 5.16% (inactive).

`CCCC(=O)Nc1ccc2c(c1)C(=O)N(C)[C@H]1CC[C@@H](CC(=O)NCC(F)(F)F)O[C@@H]1CO2`: the inhibition was 3% (inactive).

Turning to `CCCC(=O)Nc1nc2ccc(NC(=O)c3c(F)c(F)c(OC)c(F)c3F)cc2s1`, the inhibition was 57.7% (active).

On to `O=C(Nc1ccncc1)c1cc(-c2ccccn2)nc2ccc(Br)cc12`, for which the inhibition is 17% (inactive).

On to `CCNC(=O)[C@H]1[C@H](CO)[C@H]2Cn3c(ccc(-c4cccc(OC)c4)c3=O)[C@H]2N1Cc1nccs1`, for which the inhibition was 2.22% (inactive).

Consider `O=C(C[C@H]1C[C@@H]2c3cc(NC(=O)C4CCOCC4)ccc3O[C@@H]2[C@H](CO)O1)NCC1CC1`, for which the inhibition was 2.22% (inactive).

As to `C[C@H](CO)N1C[C@H](C)[C@@H](CN(C)C(=O)C2CCCCC2)OCCCC[C@H](C)Oc2ccc(N(C)C)cc2C1=O`, the inhibition is -2.95% (inactive).

Turning to `COc1cnc(-c2ccccn2)nc1Oc1ccc(C(C)(C)C)cc1`, the inhibition is 18.9% (inactive).

Regarding `COC(=O)C[C@@H]1CC[C@@H]2[C@H](COc3ccc(NC(=O)Nc4cccc(F)c4)cc3C(=O)N2C)O1`, the inhibition is 33.6% (inactive).

For `Cc1ccccc1S(=O)(=O)N1[C@@H]2CNC[C@H]1C2c1ccc(-c2cccnc2)cc1` (some centres not stated), the inhibition was -4.81% (inactive).

Take `C[C@@H]1CCCCO[C@@H](CN(C)Cc2ccc(C(F)(F)F)cc2)[C@@H](C)CN([C@H](C)CO)C(=O)c2cc(NC(=O)Nc3ccccc3)ccc2O1`: the inhibition is -6.47% (inactive).

As to `CO[C@H]1CN(C)C(=O)c2cc(NC(=O)C3CCCCC3)ccc2OC[C@H](C)N(C(=O)c2ccccc2)C[C@H]1C`, the inhibition was 9.65% (inactive).

Take `COc1ccc(OC)c(Cc2cnc3nc(N)nc(N)c3c2C)c1`: the inhibition is 62.9% (active).

Consider `COc1cccc(C(=O)Nc2ccc3c(c2)C(=O)N(C)C[C@@H](OC)[C@H](C)CN(C(=O)C2CCOCC2)[C@H](C)CO3)c1`, for which the inhibition was -12.9% (inactive).

On to `C(=N\Nc1ccc2ccccc2n1)/c1ccc2c(c1)OCO2`, for which the inhibition is 59.1% (active).

Consider `Cc1ccc(-n2c(-c3ccc(Cl)cc3)n[nH]c2=S)cc1`, for which the inhibition is 3.61% (inactive).

As to `O=C1/C(=C/c2ccc(F)cc2)SC(=S)N1CCCC(=O)N1CCCCC1CCO` (configuration not stated), the inhibition is -2.88% (inactive).

As to `Cc1nnc(NC(=O)CSc2nccn2-c2cccc(C)c2C)s1`, the inhibition was 60.5% (active).

`O=C(C[C@H]1C[C@H]2c3cc(NC(=O)c4ccc5c(c4)OCO5)ccc3O[C@H]2[C@@H](CO)O1)NCc1cccc(F)c1`: the inhibition is -0.435% (inactive).

Regarding `S=C(NCc1ccc2c(c1)OCO2)NCc1ccco1`, the inhibition was -23.2% (inactive).

In the case of `COC(=O)C(CC#Cc1ccc2c(c1)[C@]1(C(=O)N2)[C@H](c2ccc(O)cc2)N2[C@H](c3ccccc3)[C@H](c3ccccc3)OC(=O)[C@H]2[C@@H]1C(=O)NC[C@H](O)c1ccccc1)C(=O)OC`, the inhibition is -4.53% (inactive).

Regarding `CCCC#Cc1ccc([C@H]2[C@H](CO)N3C(=O)CN(C(=O)c4ccc(F)cc4)C[C@@H]23)cc1`, the inhibition was -7.03% (inactive).

As to `C[C@@H]1CN([C@H](C)CO)C(=O)c2cc(NC(=O)Nc3ccccc3)ccc2O[C@@H](C)CCCCO[C@H]1CN(C)Cc1ccc(C(F)(F)F)cc1`, the inhibition is 71.6% (active).

In the case of `CCCN1C[C@@H](C)[C@H](OC)CN(C)C(=O)c2cc(NC(=O)CC)ccc2OC[C@@H]1C`, the inhibition was -0.843% (inactive).

With `NC(=O)c1ccc(NC(=O)COC(=O)c2c3c(nc4ccccc24)/C(=C\c2ccc4c(c2)OCO4)CCC3)cc1`, the inhibition is -2.89% (inactive).

Take `CC[C@]1(O)C[C@@H]2CN(CCc3c([nH]c4ccccc34)[C@@](C(=O)OC)(c3cc4c(cc3OC)N(C)[C@H]3[C@@](O)(C(=O)OC)[C@H](OC(C)=O)[C@]5(CC)C=CCN6CC[C@]43[C@@H]65)C2)C1`: the inhibition is 63% (active).

With `C[C@@H]1CN([C@H](C)CO)C(=O)c2cc(NC(=O)Nc3ccc(C(F)(F)F)cc3)ccc2O[C@@H](C)CCCCO[C@@H]1CN(C)Cc1ccc(C(F)(F)F)cc1`, the inhibition is -13.8% (inactive).

Consider `O=C(C[C@@H]1C=C[C@@H](NS(=O)(=O)c2ccccc2)[C@H](CO)O1)N1CCN(c2ccccc2)CC1`, for which the inhibition is 2.46% (inactive).

On to `C[C@H]1CN([C@@H](C)CO)C(=O)Cc2cc(NC(=O)CCCCCC(=O)Nc3ccccc3N)ccc2O[C@@H]1CN(C)Cc1ccncc1`, for which the inhibition is -9.64% (inactive).

Take `CCOC(=O)c1cccc(NC(=O)CCOc2ccccc2)c1`: the inhibition is -49.3% (inactive).

On to `C[C@@H]1CN([C@H](C)CO)C(=O)c2cc(NC(=O)Nc3ccc4c(c3)OCO4)ccc2O[C@@H](C)CCCCO[C@@H]1CN(C)Cc1ccc2c(c1)OCO2`, for which the inhibition is 11.6% (inactive).

For `CC(C)c1cc(C(=O)NC2CCCCCC2)c2ccccc2n1`, the inhibition was -3.93% (inactive).

On to `C[C@H]1CN([C@@H](C)CO)C(=O)c2cc(/C=C/c3ccccc3)cnc2O[C@@H]1CN(C)C(=O)NC1CCCCC1`, for which the inhibition was -13.4% (inactive).

With `N#C[C@@H]1[C@H](c2ccccc2-c2ccccc2F)[C@@H](CO)N1C(=O)c1ccccn1`, the inhibition was 31.4% (inactive).

Consider `COCC(=O)Nc1ccc2c(c1)OC[C@H](C)N(Cc1ccccc1)C[C@H](C)[C@@H](OC)CN(C)C2=O`, for which the inhibition is 20.9% (inactive).

For `CC(C)OC(=O)N(C)C[C@@H]1OCc2ccccc2-c2c(n(C)c3ccccc23)C(=O)N([C@H](C)CO)C[C@H]1C`, the inhibition is 8.3% (inactive).

Take `CC(C)CNC(=S)Nc1ccc(F)cc1`: the inhibition was 86.6% (active).

For the compound `C[C@H]1CN([C@@H](C)CO)C(=O)c2ccccc2-c2ccccc2CO[C@H]1CN(C)Cc1ccc(-c2ccccc2)cc1`, the inhibition was 8.23% (inactive).

For the compound `C[C@H]1CN([C@@H](C)CO)C(=O)c2cc(C3=CCCC3)cnc2O[C@@H]1CN(C)Cc1cccnc1`, the inhibition was -9.75% (inactive).

For `CCOc1ccc(C(=O)Nc2ccc(CN3CCOCC3)cc2)cc1Cl`, the inhibition was -7.97% (inactive).

In the case of `COC(=O)C(CC#Cc1ccc2c(c1)[C@]1(C(=O)N2)[C@H](c2ccccc2OCCO)N2[C@H](c3ccccc3)[C@H](c3ccccc3)OC(=O)[C@H]2[C@@H]1C(N)=O)C(=O)OC`, the inhibition is 70.7% (active).

As for `CCCN1CCN(CCCNC(=O)CN2C(=O)COc3ccccc32)CC1`, the inhibition is 5.75% (inactive).

As for `C#CCNc1ccc(C(=O)OCC)cc1`, the inhibition was -46.2% (inactive).

Regarding `C[C@@H](O)C#Cc1ccc([C@H]2[C@H]3CN(C(=O)c4ccc5c(c4)OCO5)CCCCN3[C@H]2CO)cc1`, the inhibition is -9.79% (inactive).

Consider `CCS(=O)(=O)Nc1ccc2c(c1)C(=O)N(C)[C@H]1CC[C@H](CC(=O)Nc3ccccc3)O[C@@H]1CO2`, for which the inhibition is -5.08% (inactive).

Consider `CC(C)NC(=O)N1[C@@H]2CN(C(=O)C3CCCCC3)c3ccccc3[C@@H]2[C@@H]1CO`, for which the inhibition was 1.34% (inactive).

With `Cc1nc2ccccc2n1CC(=O)N/N=C/c1cccs1`, the inhibition is 3.45% (inactive).

Regarding `O=C(Nc1cc(F)ccc1F)N1CCCCN2[C@H](CO)[C@@H](c3ccc(-c4cccnc4)cc3)[C@@H]2C1`, the inhibition was -2.34% (inactive).

For the compound `O=C1C=CC(=O)N1c1ccc(N2CCCCC2)cc1`, the inhibition was 70% (active).

In the case of `Nc1c(C(=O)NCc2ccccc2)nnn1Cc1cccc(Cl)c1`, the inhibition is 53% (active).

As for `CCCNC(=O)N1C[C@@H](C)[C@@H](OC)CN(C)C(=O)c2ccc(NC(=O)C3CCC3)cc2OC[C@@H]1C`, the inhibition is -1.5% (inactive).

With `C[C@H](O)C#Cc1ccc2c(c1)O[C@H](CN(C)C(=O)C1CCCCC1)[C@@H](C)CN([C@H](C)CO)S2(=O)=O`, the inhibition is 2.27% (inactive).

Consider `S=C(c1ccc(-c2ccccc2)o1)N1CCCCC1`, for which the inhibition is -59.7% (inactive).

For the compound `Cc1noc(C)c1NC(=O)N(C)C[C@H]1OCCCC[C@@H](C)Oc2ccc(NS(=O)(=O)c3ccc(Cl)cc3)cc2C(=O)N([C@@H](C)CO)C[C@H]1C`, the inhibition is -7.3% (inactive).

For the compound `COc1ccc(CNS(=O)(=O)c2cc(Br)ccc2Br)cc1`, the inhibition is -12% (inactive).

For the compound `Cc1ccc(S(=O)(=O)NC[C@H]2CC[C@@H]3[C@@H](CN3Cc3ccccc3C(=O)O)O2)cc1`, the inhibition was 4.08% (inactive).

For the compound `Nc1c(C(=O)Nc2ccc3c(c2)OCCO3)nnn1Cc1ccccc1`, the inhibition is -100% (inactive).

For the compound `C[C@@H]1CN([C@@H](C)CO)S(=O)(=O)c2ccc(C#Cc3cccnc3)cc2O[C@@H]1CN(C)C(=O)CN(C)C`, the inhibition was 12.9% (inactive).

On to `COc1ccc2c3c([nH]c2c1)[C@H](CO)N(S(=O)(=O)c1cn(C)cn1)CC31CCN(CC2CC2)CC1`, for which the inhibition was -3.8% (inactive).
